# Source: paper PMC7862700, “An all-to-all approach to the identification of sequence-specific readers for epigenetic DNA modifications on cytosine”
# Assays:
# Assay in all cases: DAPPL (digital affinity profiling via proximity ligation, sequencing); 10 mM Tris-HCl pH 7.5, 50 mM NaCl, 1 mM DTT, 4% glycerol, room temperature, 30 min; GST-TFs on glutathione beads, 16-mer random dsDNA library, 0.1% formaldehyde crosslink after washing; high values mean tight binding
# FEV = target: T1, FEV (Homo sapiens, UniProt Q99581 1-238); settings: protein: recombinant; tags: N-terminal GST; dsDNA, one strand shown
# T1 sequence: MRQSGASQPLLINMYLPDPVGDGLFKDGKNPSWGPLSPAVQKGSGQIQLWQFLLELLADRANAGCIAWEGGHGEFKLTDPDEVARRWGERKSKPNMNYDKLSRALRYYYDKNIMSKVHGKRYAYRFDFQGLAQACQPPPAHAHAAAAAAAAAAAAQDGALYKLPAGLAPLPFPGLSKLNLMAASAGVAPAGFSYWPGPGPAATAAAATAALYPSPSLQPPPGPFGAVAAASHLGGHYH
# In short: (§1)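 Yeast served to express human transcription factors as GST fusions, which were then captured on glutathione beads and labelled with DNA barcodes. Pooled with a tag-only sample, they were incubated with 200 nmole of a 16-mer random double-stranded DNA library for 30 min at room temperature in Tris/NaCl/DTT/glycerol buffer, washed, crosslinked with 0.1% formaldehyde, ligated by proximity, amplified by PCR and sequenced. Dividing each hexamer's read frequency for a factor by its frequency for the tag-only sample gives the binding signal.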
# ETV5 = ETV5 (Homo sapiens, UniProt P41161 1-510); settings: protein: recombinant; tags: N-terminal GST; dsDNA, one strand shown
# ETV5, sequence (P41161 whole entry): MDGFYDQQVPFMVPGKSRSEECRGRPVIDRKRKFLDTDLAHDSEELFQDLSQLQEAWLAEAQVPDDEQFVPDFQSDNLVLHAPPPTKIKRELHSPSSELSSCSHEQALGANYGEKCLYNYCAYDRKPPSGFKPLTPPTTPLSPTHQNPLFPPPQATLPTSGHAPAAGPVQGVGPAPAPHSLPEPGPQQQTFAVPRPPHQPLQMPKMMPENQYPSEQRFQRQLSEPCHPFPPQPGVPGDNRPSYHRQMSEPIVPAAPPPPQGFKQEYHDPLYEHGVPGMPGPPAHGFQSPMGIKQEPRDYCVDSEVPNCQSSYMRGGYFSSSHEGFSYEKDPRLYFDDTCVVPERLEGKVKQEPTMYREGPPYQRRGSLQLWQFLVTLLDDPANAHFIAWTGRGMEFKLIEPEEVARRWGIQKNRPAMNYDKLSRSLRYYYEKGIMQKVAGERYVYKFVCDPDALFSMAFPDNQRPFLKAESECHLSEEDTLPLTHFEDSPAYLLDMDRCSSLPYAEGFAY
# In short: as §1
# HSF1 = HSF1 (Homo sapiens, UniProt Q00613 1-529); settings: protein: recombinant; tags: N-terminal GST; chain copies: 3; dsDNA, one strand shown
# HSF1, sequence (Q00613 whole entry): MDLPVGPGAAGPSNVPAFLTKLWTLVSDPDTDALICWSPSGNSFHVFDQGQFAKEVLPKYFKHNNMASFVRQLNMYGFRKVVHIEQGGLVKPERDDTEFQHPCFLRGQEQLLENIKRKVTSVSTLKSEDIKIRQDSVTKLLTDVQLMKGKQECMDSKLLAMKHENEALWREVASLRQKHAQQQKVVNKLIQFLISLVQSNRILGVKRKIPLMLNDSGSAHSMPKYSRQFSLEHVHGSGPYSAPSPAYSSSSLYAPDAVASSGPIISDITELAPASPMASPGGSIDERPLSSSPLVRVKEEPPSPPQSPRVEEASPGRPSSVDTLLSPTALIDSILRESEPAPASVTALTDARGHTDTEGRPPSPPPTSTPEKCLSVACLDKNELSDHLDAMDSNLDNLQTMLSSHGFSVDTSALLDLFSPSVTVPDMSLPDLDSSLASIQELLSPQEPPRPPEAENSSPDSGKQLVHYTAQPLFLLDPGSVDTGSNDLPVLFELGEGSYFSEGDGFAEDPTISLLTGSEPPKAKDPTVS
# In short: as §1
# SPIC = target: T2, SPIC (Homo sapiens, UniProt Q8N5J4 1-248); settings: protein: recombinant; tags: N-terminal GST; dsDNA, one strand shown
# T2 sequence: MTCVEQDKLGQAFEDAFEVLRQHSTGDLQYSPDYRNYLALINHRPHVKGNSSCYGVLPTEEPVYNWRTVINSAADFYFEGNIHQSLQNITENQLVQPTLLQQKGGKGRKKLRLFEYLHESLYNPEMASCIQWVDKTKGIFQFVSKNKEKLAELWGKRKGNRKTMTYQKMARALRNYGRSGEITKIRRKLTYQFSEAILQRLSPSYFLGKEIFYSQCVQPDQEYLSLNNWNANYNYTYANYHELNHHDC
# In short: as §1
# ELF4 = ELF4 (Homo sapiens, UniProt Q99607 1-663); settings: protein: recombinant; tags: N-terminal GST; dsDNA, one strand shown
# ELF4, sequence (Q99607 whole entry): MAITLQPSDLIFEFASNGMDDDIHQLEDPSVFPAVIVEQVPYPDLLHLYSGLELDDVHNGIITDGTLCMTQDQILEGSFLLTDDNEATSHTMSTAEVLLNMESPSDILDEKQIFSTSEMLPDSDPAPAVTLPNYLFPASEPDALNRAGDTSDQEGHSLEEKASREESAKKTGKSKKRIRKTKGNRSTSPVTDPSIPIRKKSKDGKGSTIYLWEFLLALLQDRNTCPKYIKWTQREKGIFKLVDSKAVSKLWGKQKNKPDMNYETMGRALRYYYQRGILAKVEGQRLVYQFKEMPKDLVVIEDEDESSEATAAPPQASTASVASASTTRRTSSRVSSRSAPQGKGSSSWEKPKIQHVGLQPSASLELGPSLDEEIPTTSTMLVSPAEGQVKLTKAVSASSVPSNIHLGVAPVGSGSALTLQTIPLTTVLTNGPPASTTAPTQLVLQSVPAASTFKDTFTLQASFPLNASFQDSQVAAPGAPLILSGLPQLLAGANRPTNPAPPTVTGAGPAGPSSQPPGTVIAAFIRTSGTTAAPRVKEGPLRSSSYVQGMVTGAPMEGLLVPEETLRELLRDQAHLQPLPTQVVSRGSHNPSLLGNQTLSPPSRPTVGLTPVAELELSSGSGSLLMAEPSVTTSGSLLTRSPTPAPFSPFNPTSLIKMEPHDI
# In short: as §1
# ELK4 = target: T3, ELK4 (Homo sapiens, UniProt P28324-2 1-405); settings: protein: recombinant; tags: N-terminal GST; dsDNA, one strand shown
# T3 sequence: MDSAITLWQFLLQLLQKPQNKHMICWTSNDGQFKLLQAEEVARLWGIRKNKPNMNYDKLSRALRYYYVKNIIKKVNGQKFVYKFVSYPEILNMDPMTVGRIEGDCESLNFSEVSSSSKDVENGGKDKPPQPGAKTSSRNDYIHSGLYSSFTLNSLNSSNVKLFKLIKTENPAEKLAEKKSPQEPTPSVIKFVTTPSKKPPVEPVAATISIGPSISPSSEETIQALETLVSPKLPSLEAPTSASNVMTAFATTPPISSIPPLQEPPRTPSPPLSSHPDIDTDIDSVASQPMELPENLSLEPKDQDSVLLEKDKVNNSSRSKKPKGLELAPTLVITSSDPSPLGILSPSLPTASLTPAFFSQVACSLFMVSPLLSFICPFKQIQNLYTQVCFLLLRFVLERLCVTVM
# In short: as §1
# ETV2 = target: T4, ETV2 (Homo sapiens, UniProt O00321 1-342); settings: protein: recombinant; tags: N-terminal GST; dsDNA, one strand shown
# T4 sequence: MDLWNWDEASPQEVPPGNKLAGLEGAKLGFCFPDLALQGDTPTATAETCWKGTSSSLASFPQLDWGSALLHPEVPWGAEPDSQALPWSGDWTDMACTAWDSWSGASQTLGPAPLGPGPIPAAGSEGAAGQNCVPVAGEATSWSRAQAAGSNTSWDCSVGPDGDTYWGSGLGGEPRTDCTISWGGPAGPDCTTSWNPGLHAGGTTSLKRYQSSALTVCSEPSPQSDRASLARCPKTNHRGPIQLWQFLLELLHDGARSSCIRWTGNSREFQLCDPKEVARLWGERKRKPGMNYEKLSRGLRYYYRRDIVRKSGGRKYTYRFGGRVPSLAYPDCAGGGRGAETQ
# In short: as §1
# ELF3 = target: T5, ELF3 (Homo sapiens, UniProt P78545 1-371); settings: protein: recombinant; tags: N-terminal GST; dsDNA, one strand shown
# T5 sequence: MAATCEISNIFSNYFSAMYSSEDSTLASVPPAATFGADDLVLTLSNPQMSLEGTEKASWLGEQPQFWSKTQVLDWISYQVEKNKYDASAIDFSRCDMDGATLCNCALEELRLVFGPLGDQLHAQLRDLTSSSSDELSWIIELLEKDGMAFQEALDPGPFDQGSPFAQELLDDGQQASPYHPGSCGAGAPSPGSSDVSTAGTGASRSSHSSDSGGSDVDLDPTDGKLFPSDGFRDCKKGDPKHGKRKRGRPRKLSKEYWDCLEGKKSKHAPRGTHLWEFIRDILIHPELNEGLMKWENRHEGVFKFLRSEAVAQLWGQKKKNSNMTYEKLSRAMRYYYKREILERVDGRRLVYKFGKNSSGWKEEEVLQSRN
# In short: as §1
# CRX = CRX (Homo sapiens, UniProt O43186 1-299); settings: protein: recombinant; tags: N-terminal GST; dsDNA, one strand shown
# CRX, sequence (O43186 whole entry): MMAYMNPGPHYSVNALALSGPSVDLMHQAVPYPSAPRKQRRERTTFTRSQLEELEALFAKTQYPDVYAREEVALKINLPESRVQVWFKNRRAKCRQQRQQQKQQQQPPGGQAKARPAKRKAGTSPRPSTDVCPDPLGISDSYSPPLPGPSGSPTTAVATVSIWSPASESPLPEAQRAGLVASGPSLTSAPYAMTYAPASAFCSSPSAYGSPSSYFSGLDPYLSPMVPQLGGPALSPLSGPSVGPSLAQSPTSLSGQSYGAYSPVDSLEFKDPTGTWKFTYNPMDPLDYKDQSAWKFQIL
# In short: as §1
# ETV1 = ETV1 (Homo sapiens, UniProt P50549 1-477); settings: protein: recombinant; tags: N-terminal GST; dsDNA, one strand shown
# ETV1, sequence (P50549 whole entry): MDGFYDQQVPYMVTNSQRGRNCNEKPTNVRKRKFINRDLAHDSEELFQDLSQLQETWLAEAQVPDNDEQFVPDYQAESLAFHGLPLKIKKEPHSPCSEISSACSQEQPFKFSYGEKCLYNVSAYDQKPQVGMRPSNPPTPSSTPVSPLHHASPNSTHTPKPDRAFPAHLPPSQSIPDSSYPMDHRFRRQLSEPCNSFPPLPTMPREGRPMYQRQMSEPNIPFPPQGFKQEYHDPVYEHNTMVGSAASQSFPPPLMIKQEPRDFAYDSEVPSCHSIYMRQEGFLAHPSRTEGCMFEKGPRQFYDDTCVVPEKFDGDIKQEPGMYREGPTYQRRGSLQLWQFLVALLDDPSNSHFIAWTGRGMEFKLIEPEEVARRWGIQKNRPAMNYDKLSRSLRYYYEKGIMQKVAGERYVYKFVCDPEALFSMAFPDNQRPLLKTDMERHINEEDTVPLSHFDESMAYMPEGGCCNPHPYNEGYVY
# In short: as §1
# ERF = target: T6, ERF (Homo sapiens, UniProt P50548 1-548); settings: protein: recombinant; tags: N-terminal GST; dsDNA, one strand shown
# T6 sequence: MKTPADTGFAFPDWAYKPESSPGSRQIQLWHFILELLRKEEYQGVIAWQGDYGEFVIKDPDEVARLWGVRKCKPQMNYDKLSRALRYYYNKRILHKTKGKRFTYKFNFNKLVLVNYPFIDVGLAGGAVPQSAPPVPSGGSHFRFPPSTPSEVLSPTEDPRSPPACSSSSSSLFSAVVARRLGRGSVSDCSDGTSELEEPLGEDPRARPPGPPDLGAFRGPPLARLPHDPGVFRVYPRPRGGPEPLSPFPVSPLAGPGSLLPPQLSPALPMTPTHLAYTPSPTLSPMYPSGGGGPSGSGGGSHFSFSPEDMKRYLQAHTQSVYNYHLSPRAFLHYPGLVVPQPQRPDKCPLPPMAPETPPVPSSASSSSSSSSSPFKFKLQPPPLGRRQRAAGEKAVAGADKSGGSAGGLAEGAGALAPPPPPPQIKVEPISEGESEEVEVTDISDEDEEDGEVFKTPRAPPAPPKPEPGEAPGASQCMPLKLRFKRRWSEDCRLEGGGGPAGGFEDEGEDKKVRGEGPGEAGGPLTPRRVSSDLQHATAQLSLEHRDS
# In short: as §1
# ETV3L = target: T7, ETV3L (Homo sapiens, UniProt Q6ZN32 1-361); settings: protein: recombinant; tags: N-terminal GST; dsDNA, one strand shown
# T7 sequence: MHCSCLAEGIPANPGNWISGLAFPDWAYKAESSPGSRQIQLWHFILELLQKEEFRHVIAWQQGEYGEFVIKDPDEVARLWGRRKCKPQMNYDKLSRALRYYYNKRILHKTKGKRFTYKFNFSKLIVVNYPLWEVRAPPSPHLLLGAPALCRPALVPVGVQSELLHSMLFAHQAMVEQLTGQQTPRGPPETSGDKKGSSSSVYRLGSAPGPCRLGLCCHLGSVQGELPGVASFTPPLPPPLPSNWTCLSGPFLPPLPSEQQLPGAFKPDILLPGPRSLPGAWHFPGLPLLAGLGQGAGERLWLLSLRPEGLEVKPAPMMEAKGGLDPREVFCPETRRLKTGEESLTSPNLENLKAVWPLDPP
# In short: as §1
# ETS2 = target: T8, ETS2 (Homo sapiens, UniProt P15036 1-469); settings: protein: recombinant; tags: N-terminal GST; dsDNA, one strand shown
# T8 sequence: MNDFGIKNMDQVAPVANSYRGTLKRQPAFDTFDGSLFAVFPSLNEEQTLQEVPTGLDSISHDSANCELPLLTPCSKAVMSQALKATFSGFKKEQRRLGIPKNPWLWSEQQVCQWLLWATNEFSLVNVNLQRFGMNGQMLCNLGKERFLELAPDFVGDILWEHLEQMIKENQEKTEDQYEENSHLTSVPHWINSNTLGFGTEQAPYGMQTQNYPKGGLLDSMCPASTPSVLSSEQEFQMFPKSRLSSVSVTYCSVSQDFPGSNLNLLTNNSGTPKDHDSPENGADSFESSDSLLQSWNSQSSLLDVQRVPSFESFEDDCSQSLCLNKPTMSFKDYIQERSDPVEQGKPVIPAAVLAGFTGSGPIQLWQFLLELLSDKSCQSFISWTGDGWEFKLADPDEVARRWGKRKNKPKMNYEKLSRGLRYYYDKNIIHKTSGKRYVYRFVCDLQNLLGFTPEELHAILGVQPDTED
# In short: as §1
# SPDEF = target: T9, SPDEF (Homo sapiens, UniProt O95238 1-335); settings: protein: recombinant; tags: N-terminal GST; dsDNA, one strand shown
# T9 sequence: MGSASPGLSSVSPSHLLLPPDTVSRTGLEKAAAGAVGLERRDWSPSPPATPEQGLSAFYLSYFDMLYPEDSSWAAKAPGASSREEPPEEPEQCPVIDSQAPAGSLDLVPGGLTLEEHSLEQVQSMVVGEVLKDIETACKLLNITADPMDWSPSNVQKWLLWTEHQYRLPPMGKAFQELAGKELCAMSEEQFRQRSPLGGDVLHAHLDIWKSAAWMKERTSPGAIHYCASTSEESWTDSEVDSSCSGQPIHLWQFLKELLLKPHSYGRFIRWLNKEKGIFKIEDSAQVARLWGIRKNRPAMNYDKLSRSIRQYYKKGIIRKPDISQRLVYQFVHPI
# In short: as §1
# ETV7 = target: T10, ETV7 (Homo sapiens, UniProt Q9Y603 1-341); settings: protein: recombinant; tags: N-terminal GST; dsDNA, one strand shown
# T10 sequence: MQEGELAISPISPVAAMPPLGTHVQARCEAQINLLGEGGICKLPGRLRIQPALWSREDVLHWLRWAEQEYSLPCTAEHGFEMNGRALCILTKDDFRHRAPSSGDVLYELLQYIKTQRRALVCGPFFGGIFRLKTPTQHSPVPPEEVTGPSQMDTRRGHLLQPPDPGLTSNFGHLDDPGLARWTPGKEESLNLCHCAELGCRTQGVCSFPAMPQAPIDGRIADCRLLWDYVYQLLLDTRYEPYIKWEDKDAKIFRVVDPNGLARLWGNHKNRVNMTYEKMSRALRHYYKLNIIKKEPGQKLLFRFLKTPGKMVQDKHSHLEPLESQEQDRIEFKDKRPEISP
# In short: as §1
# ELF5 = target: T11, ELF5 (Homo sapiens, UniProt Q9UKW6-2 1-255); settings: protein: recombinant; tags: N-terminal GST; dsDNA, one strand shown
# T11 sequence: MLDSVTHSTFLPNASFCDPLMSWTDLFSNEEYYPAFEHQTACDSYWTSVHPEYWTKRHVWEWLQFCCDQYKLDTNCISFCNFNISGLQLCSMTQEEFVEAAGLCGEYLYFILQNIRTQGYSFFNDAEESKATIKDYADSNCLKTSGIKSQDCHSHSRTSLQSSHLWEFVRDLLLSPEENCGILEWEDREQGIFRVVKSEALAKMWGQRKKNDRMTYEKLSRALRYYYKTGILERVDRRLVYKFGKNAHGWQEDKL
# In short: as §1
# ETV3 = target: T12, ETV3 (Homo sapiens, UniProt P41162-2 1-143); settings: protein: recombinant; tags: N-terminal GST; dsDNA, one strand shown
# T12 sequence: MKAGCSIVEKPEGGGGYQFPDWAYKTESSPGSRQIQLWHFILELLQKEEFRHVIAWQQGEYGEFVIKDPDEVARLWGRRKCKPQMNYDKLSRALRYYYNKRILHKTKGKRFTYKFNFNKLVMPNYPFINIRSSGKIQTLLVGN
# In short: as §1
# ETV6 = ETV6 (Homo sapiens, UniProt P41212 1-452); settings: protein: recombinant; tags: N-terminal GST; dsDNA, one strand shown
# ETV6, sequence (P41212 whole entry): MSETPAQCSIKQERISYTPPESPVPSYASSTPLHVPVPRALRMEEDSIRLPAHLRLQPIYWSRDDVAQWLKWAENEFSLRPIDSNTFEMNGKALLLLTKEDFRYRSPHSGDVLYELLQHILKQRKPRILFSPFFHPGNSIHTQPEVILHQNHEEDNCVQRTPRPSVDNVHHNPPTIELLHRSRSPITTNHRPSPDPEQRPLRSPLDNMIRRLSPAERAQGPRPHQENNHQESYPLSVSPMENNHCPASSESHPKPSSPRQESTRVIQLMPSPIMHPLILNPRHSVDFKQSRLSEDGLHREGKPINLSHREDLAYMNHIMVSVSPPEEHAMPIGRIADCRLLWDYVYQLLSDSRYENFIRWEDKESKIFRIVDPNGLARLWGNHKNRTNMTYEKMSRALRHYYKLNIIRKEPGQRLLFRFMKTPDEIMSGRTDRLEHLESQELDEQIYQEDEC
# In short: as §1
sequence,measurement,setting,value
CCTTTG,binding signal,FEV,"1.31 fold enrichment (6-mer frequency, TF over GST control)"
same,binding signal,ETV5,"1.3 fold enrichment (6-mer frequency, TF over GST control)"
same,binding signal,HSF1,"1.21 fold enrichment (6-mer frequency, TF over GST control)"
same,binding signal,SPIC,"1.38 fold enrichment (6-mer frequency, TF over GST control)"
same,binding signal,ELF4,"1.36 fold enrichment (6-mer frequency, TF over GST control)"
same,binding signal,ELK4,"1.19 fold enrichment (6-mer frequency, TF over GST control)"
same,binding signal,ETV2,"1.24 fold enrichment (6-mer frequency, TF over GST control)"
same,binding signal,ELF3,"1.27 fold enrichment (6-mer frequency, TF over GST control)"
same,binding signal,CRX,"1.09 fold enrichment (6-mer frequency, TF over GST control)"
same,binding signal,ETV1,"1.42 fold enrichment (6-mer frequency, TF over GST control)"
same,binding signal,ERF,"1.24 fold enrichment (6-mer frequency, TF over GST control)"
same,binding signal,ETV3L,"1.32 fold enrichment (6-mer frequency, TF over GST control)"
same,binding signal,ETS2,"1.32 fold enrichment (6-mer frequency, TF over GST control)"
same,binding signal,SPDEF,"1.22 fold enrichment (6-mer frequency, TF over GST control)"
same,binding signal,ETV7,"1.33 fold enrichment (6-mer frequency, TF over GST control)"
same,binding signal,ELF5,"1.31 fold enrichment (6-mer frequency, TF over GST control)"
same,binding signal,ETV3,"1.34 fold enrichment (6-mer frequency, TF over GST control)"
same,binding signal,ETV6,"1.17 fold enrichment (6-mer frequency, TF over GST control)"
